The values that follow come from PubChem BioAssay (EPA / NIEHS).

The target in test [1] is human Matrix Metalloproteinase-9 (MMP9), MMP9 (gene 4318) (UniProt P14780). The test can be described thus: NVS_ENZ_hMMP9: NovaScreen (NVS) Enzymatic Assay for human Matrix Metalloproteinase-9 (MMP9) (AID 2283190).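 Note: cell-free recombinant MMP9 protease activity read by fluorescent substrate signal; active means inhibition seen as loss of fluorescence signal versus DMSO.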 Put shortly: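 Cell-free fluorescence-intensity enzyme activity assay using extracted protein, read 1 h after dosing. Loss of signal versus DMSO baseline indicates inhibition; primary screen in duplicate at 25 uM, actives followed up in concentration series.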
Chain of human Matrix Metalloproteinase-9 (MMP9), MMP9 (gene 4318) (P14780 whole entry, looked up): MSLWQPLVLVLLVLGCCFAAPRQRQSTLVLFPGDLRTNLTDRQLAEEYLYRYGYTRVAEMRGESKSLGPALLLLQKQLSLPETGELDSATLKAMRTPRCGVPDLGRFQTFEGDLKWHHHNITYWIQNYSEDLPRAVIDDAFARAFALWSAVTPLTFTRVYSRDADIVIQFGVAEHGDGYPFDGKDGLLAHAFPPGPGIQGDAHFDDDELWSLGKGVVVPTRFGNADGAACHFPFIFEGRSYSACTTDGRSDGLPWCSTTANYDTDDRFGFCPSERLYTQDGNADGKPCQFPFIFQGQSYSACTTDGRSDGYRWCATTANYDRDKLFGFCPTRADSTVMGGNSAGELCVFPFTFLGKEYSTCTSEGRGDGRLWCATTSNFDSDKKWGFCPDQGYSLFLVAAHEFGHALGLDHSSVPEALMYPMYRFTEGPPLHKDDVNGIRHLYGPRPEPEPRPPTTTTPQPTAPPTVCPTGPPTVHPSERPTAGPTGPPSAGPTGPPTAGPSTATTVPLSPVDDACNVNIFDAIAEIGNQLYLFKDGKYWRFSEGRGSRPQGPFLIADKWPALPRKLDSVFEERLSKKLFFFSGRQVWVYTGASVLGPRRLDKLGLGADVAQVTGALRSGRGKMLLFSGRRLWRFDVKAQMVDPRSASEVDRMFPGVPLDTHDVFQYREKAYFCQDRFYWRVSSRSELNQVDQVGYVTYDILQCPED

In test [2] the target is cAMP-dependent protein kinase catalytic subunit alpha (Homo sapiens) (UniProt P17612). The test can be described thus: NVS_ENZ_hPKA: NovaScreen (NVS) Enzymatic Assay for human Protein Kinase A (PKA) (AID 2283192). In outline:
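Cell-free kinase activity read by fluorescence after mobility-shift separation of substrate and product, 1 h post-dosing. Single-concentration duplicate screen (25 uM) preceded singleton concentration series (top 50 uM); loss of signal versus DMSO.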

Test [3] addresses human Matrix Metalloproteinase-3 (MMP3), MMP3 (gene 4314) (UniProt P08254). The test can be described thus: NVS_ENZ_hMMP3: NovaScreen (NVS) Enzymatic Assay for human Matrix Metalloproteinase-3 (MMP3) (AID 2283185). Put shortly:
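Fluorescent substrate turnover by recombinant MMP3 read after 1 h, signal loss scored against DMSO. Compounds first run in duplicate at 25 uM single dose, then actives confirmed by concentration series.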

Records with an inconclusive call do not appear. Calls of active or inactive are those of the source. Rule for the calls: active = hit-call score of the fitted dose curve at least 0.9, where 1 is the maximum; inconclusive = response in the unintended direction; inactive = score below 0.9.

Chain of human Matrix Metalloproteinase-3 (MMP3), MMP3 (gene 4314) (P08254 whole entry, looked up): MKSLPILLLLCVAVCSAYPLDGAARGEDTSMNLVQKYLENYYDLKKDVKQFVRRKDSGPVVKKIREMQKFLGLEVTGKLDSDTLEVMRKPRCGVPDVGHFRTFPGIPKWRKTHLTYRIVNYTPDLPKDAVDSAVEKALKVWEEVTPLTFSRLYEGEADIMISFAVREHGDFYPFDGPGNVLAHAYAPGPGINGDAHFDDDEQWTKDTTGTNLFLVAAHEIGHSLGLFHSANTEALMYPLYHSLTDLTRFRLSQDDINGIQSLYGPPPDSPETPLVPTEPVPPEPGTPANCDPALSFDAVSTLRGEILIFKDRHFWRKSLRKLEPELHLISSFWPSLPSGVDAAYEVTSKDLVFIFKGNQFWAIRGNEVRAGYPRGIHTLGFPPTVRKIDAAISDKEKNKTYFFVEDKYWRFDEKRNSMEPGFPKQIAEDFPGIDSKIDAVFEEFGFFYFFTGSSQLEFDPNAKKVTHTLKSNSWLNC

As to `CCOC(=O)c1ccc(C2CCC(NC[C@H](O)COc3ccc(O)c(NS(C)(=O)=O)c3)CC2)cc1` (stereo partly drawn), in test [1], the concentration at half-maximal activity (AC50) (commonly the concentration at which the activity in the assay is half-maximal) was 12.7 µM (active). In the case of `CN(C)c1ccc(Cc2ccc(N(C)C)cc2)cc1`, the result in test [2] was inactive. With `Cc1[nH]cnc1C[C@H]1CCc2c(C)c3ccccc3n2C1=O`, the concentration at half-maximal activity (AC50) in test [3] is 29.9 µM (active).
